Among the data in PubChem BioAssay (NCI) are growth values, retold here.

Structures are written as SMILES. Compounds without any hit were thinned out: in the full panel of roughly 83,000, 20% have a hit.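 Testing used 96-well plates and a 48-hour single-concentration exposure. Example: -40 means 40% of the starting cells died.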 Values without a mark were called inactive. Activity calls are given as the source filed them. The calls were made as follows: active = growth percent below 10; inactive = the rest.

The assay relates to HL-60(TB) leukemia. The assay can be described thus: NCI-60 one-dose screen, 48 h (100 = growth as untreated, 0 = no growth, -100 = all killed). To be noted: 10 µM unless noted.
For `O=C(CSSCC(=O)c1ccc(Cl)cc1)c1ccc(Cl)cc1`, the growth was 44.7%.

On to `CN1/C(=C/C=C/c2n(Cc3ccc4ccccc4c3)c(Cl)c(Cl)[n+]2Cc2ccc3ccccc3c2)Oc2ccccc21`, for which the growth is 98.9%.

`COc1cc2c(cc1OC)C(C)N(S(N)(=O)=O)CC2` (stereo not given): the growth was 72.2%.

Turning to `Nc1ccc(Cl)cn1`, the growth is 100%.

As to `COc1cc(-c2nn(-c3ccc(NC(=O)Nc4ccc(Cl)c(C(F)(F)F)c4)cc3)cc2-c2ccncc2)ccc1Cl`, the growth is 1.53% (active).

As to `COc1ccc(OC)c(Cn2cc3c(c2)-c2oncc2CC3)c1`, the growth is 13.7%.

As to `COc1ccc(NC(N)=NCCCOc2ccc(F)cc2)cc1`, the growth was 87.7%.

`CCc1ccc(-c2ccc(COc3ccc(CC4SC(=O)NC4=O)cc3)cc2)cc1` (stereo not given): the growth was 88.1%.

Regarding `Nc1c(C(=O)Nc2cccc3c2OCCO3)sc2nc3c(cc12)CN(Cc1ccccc1)CC3`, the growth is 19.1%.

Regarding `NS(=O)(=O)c1ccc(Cn2c(SCC(=O)N/N=C/c3ccccc3O)nc3ccccc3c2=O)cc1`, the growth is 40.9%.

As for `CCn1cc(C(=O)NNC(=S)Nc2ccc(C)cc2)c(=O)c2ccc(C)nc21`, the growth was 94.5%.

For `COc1ccc(/C=C/C(=O)c2cc(OC)c(OC)c(OC)c2)cc1OCC(=O)Nc1nc2ccc(OC(F)(F)F)cc2s1`, the growth is 6.61% (active).

For the molecule `N=C(N)c1ccc(-c2ccc(-c3cncc4ccccc34)s2)s1`, the growth was 13.6%.

For `Clc1ccc(-c2nc(C(Cl)Cl)nc3cc(-c4ccccc4)nn23)cc1`, the growth was 5.27% (active).

For `O=C(Cn1cc(CSc2nc3ccccc3o2)nn1)Nc1ccc([N+](=O)[O-])cc1`, the growth is 98.2%.

As for `O=C1c2cccc3cccc(c23)C(=O)N1N1C(=O)c2cccc3c(NC4CCCCC4)ccc(c23)C1=O`, the growth was 99.3%.

On to `CC(C)=CCNc1ncnc2c1ncn2C1OC(COP(=O)(O)O)C(O)C1O` (stereo not given), for which the growth is -38.4% (active).

Consider `O=[N+]([O-])c1cc(Br)cc2c1[nH]c1ccc(Br)cc12`, for which the growth is 85%.

Take `CC(C)[C@H](NC(=O)Cn1cc(C(=O)O)nn1)C(=O)O`: the growth was 123%.

As to `CCCCCCCCOC(=O)c1c(C)[nH]c(/C=C2\N=C(c3ccc[nH]3)C=C2OC)c1C`, the growth was 4.96% (active).

With `COc1cccc(C(=O)Nc2cccc(NC(=O)c3ccccn3)c2)c1`, the growth is 87.8%.

Turning to `CC[C@]12C=CCN3CC[C@@]4(c5cc(NC(=O)CCC(=O)O[C@H]6CC[C@H]7[C@@H]8CC[C@H]9CC(=O)CC[C@]9(C)[C@H]8CC[C@]67C)c(OC)cc5N(C)[C@H]4[C@@](O)(C(=O)OC)[C@@H]1OC(C)=O)[C@@H]32`, the growth is 38.6%.

In the case of `O=C(O)c1ccccc1Oc1cc(-c2ccco2)nc(OCCBr)n1`, the growth is 100%.

Regarding `O=[N+]([O-])c1ccc(Sc2cccc[n+]2[O-])c2nonc12`, the growth is -49.1% (active).

With `O=C(/C(=C\c1c(-c2ccccc2)[nH]c2ccccc12)S(=O)(=O)c1ccccc1)c1ccccc1`, the growth was -18.2% (active).

Turning to `O=C(C(=O)N1CCOCC1)c1ccc(OC2OC(CO)C(O)C(O)C2O)cc1` (stereo not given), the growth was 82.7%.

Take `CC1CCCN(CCCCOc2ccc(-c3ccc(C#N)cc3)cc2)C1` (stereo not given): the growth was 92.6%.

Regarding `N#Cc1cnc2ccc(NCc3cnc[nH]3)cc2c1Nc1ccc(F)c(Cl)c1`, the growth was 79.4%.

Consider `CCN(CC)CCNc1ccc(CO)c2sc3ccccc3c(=O)c12`, for which the growth was 60.8%.

With `O=C(N=c1n(-c2ccccc2)nc2n1CCN2C1=NCCN1)c1ccc(Cl)cc1`, the growth was 95.8%.

For `O=[N+]([O-])c1ccc(Cl)c(-c2cc(CCCCO)on2)c1`, the growth is 90.7%.

Regarding `COc1cc(/C=C/C(=O)N2CCN(C(=O)/C=C/c3cc(OC)c(OC)c(OC)c3)CC2)cc(OC)c1OC`, the growth is 91.7%.

On to `COc1cc(-c2c(-c3ccccc3)c[nH]c2C(=O)NCCCO)c(OC)c2c1OCO2`, for which the growth was 91.4%.

`CCn1c(Cc2ccccc2Nc2c(Cl)cccc2Cl)nnc1SCC(=O)NN1C(=O)/C(=C/c2cccc(OC)c2OC)SC1=S`: the growth was 97.5%.

Take `COc1ccc(-n2nc(C)c3c(Nc4ccc(NC(=O)Nc5ccc(Cl)c(C(F)(F)F)c5)cc4)ncnc32)cc1`: the growth is -9.54% (active).

On to `O=C(N=Nc1c(O)[nH]c2ccccc12)c1cc(-c2ccccc2)on1`, for which the growth is 97.5%.

As to `O=C(Nc1cc(Br)ccn1)c1cc2cc(Nc3nc(-c4ccccc4)nc4ccccc34)ccc2oc1=O`, the growth is 87.3%.

In the case of `O=C(Nc1cccc(-n2cc(-c3ccncc3)c(-c3ccc(O)c(Cl)c3)n2)c1)Nc1ccc(Cl)c(C(F)(F)F)c1`, the growth is -2.7% (active).

On to `Fc1ccc([I+]c2ccc(F)cc2)cc1`, for which the growth is 54.5%.

In the case of `COc1ccc(-c2cc(/C=C3\C(=O)Nc4ccc(Cl)cc43)[nH]n2)cc1`, the growth was 22.6%.
